# An excerpt weighted towards active compounds, which were near 4.8% of everything screened.
# Casp7 inh: allosteric or competitive inhibitors of human caspase-7; AID 889; 75,000 compounds, 0.02% hits; P55210; recombinant caspase-7, Ac-DEVD-AFC fluorescence rate; Potency, µM (series often up to 57.5 µM), inactives show at the top dose activity change, negative = inhibition, most hits filed as inhibitors; active = well fitted inhibition curve with a large enough effect in the main read-out, with a control signal flat, not every such curve was filed as active; inconclusive = small, poorly fitted or top-dose-only effect, or a change in a side signal; also: % of control where 0% means no effect
# Target sequence (P55210 24-198 limits assumed): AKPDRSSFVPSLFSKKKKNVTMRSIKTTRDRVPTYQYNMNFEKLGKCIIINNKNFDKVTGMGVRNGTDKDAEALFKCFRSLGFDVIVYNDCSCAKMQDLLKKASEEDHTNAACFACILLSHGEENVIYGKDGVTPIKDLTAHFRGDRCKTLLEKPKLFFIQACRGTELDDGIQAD
# Target sequence (P55210 207-303 limits assumed): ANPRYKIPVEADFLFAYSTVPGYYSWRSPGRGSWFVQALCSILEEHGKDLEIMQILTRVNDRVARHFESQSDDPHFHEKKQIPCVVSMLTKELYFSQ
# HEK293 cAMP ctrl: counter-screen for TSHR agonists: cAMP increase in parental HEK293 | 73,000 compounds, 2.5% hits | Potency, µM (highest dose often 57.1 µM), without a hit: at the top dose activation, most hits filed as activators | AID 938 | parental HEK293 CNG cAMP sensor, membrane potential fluorescence; also: % of control where 0% means no effect; nearly all actives have a fitted effect of over 55% in size
#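 Parental HEK 293 cells stably expressing a modified CNG channel (no TSHR) report cAMP rise as membrane depolarization. Membrane potential dye with 100 uM RO 20-1724 was loaded for 60 min at room temperature, then compound added for 30 min; fluorescence read at 590 nm.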
# TSHR agonist: activates the human thyroid stimulating hormone receptor; HEK293-CNG-TSHR cells (CNG channel as cAMP sensor), membrane potential dye, cAMP; Potency, µM (top dose mostly 57.1 µM), for the others: at the highest dose activation, most hits filed as activators; 73,000 compounds, 0.48% hits; AID 926; active = well fitted activation curve with a large enough effect in the main read-out, with a control signal flat, not every such curve was filed as active; inconclusive = small, poorly fitted or top-dose-only effect, or a change in a side signal; inactive = no such curve, though single readings can be large or run the other way; % of control where 0% means no effect;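 also: the control signal comes from parental cells without the receptor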
#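 HEK 293 cells stably expressing TSHR and a modified CNG channel, with CNG-only parental cells as counterscreen, were preloaded 60 min at room temperature with membrane potential dye containing 100 uM RO 20-1724. Compound exposure was 30 min, and depolarization was read as fluorescence at 590 nm.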
# Casp1 inh: blocks human caspase-1 allosterically or competitively; Potency, µM (titrated, usually from 57.5 µM), for inactives: at the top dose activity change, negative = inhibition, actives largely listed as inhibitors; 75,000 compounds, 0.03% hits; AID 900; Caspase-1 enzyme, Ac-WEHD-AFC fluorogenic rate;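 also: plate controls were vehicle for no effect and no substrate for full effect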
# Target sequence (P29466 120-297 limits assumed): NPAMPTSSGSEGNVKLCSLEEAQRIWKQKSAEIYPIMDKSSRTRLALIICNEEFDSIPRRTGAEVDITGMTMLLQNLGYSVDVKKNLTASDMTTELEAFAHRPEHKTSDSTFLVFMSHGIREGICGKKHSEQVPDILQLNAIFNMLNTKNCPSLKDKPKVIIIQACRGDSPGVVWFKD
# Target sequence (P29466 317-404 limits assumed): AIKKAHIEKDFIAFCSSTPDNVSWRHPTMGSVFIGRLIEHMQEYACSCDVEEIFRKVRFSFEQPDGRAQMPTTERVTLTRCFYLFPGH
# ALOX15 inhib: blocks human 15-lipoxygenase activity | AID 887 | P16050 | Potency, µM (titrated, usually from 57.1 µM), inactives show top-dose activity change, negative = inhibition, hits mostly inhibitors | 74,000 compounds, 1.4% hits | purified 15hLO-1, xylenol orange hydroperoxide absorbance; also: % is scaled to controls: 0 for no effect and ±100 for the full control effect; nearly all actives have a fitted effect of over 55% in size
#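 Purified human 15hLO-1 (40 nM) in 25 mM Hepes pH 7.5, 0.01% Triton X-100, preincubated 15 min RT with compound, then 50 uM arachidonic acid for 6 min. Hydroperoxide read by ferrous/xylenol orange, 30 min; 573/405 nm absorbance ratio gave progress.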
# ERK AVP block: blocks ERK signaling stimulated by vasopressin; HEK293-V1b, vasopressin-stimulated pERK AlphaScreen; Potency, µM (highest dose often 57.5 µM), without a hit: top-dose activity, negative = inhibition, most hits filed as inhibitors; 72,000 compounds, 0.99% hits; AID 995; also: % is scaled to controls: 0 for no effect and ±100 for the full control effect; nearly all actives have a fitted effect of over 55% in size
#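 HEK293 cells stably expressing V1b receptor, preincubated 30 min at 37 °C with compound, then stimulated 5 min with 25 nM vasopressin. Phospho-ERK by AlphaScreen SureFire after 5 h RT; normalized to DMSO and vasopressin; AC50 by Hill fit.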
# Numbers without * were called inactive; u = inconclusive; x = no result given; [ ] = another dose, or the depositor's remark. Unless noted, calls follow the shape of the dose curve; as a rule, active = well fitted curve in the direction sought with a large enough effect; inconclusive = small, poorly fitted or top-dose-only effect, or another doubt; inactive = no such curve, though single readings can be large; an effect the other way counts as inactive or inconclusive. Potency is read from the fitted curve at half-maximal effect.
SMILES,Casp7 inh,HEK293 cAMP ctrl,TSHR agonist,Casp1 inh,ALOX15 inhib,ERK AVP block
COc1cccc(-c2cncnc2NCc2ccccc2OC)c1,-3.7%,25.1µM*,u,-1.7%,-17.9%,u
COc1ccc(-c2cc(C(F)(F)F)nc(N3CCOCC3)n2)cc1OC,-1.2%,u,u,-2.3%,-7.9%,29.0%
O=C(Nc1cccc(Br)c1)c1ccn[nH]1,5.3%,-1.8%,-7.0%,-2.1%,10µM*,17.6%
O=C(Cc1nc2ccccc2s1)c1ccc(O)cc1O,-27.0%,-37.3%,u,u,15.8µM*,25.1%
COC(=O)c1c(-c2ccc(F)cc2)csc1NC(=O)c1ccco1,-2.9%,3.98µM*,u,-6.7%,-25.2%[11.4 µM],0.3%
COc1cc(OC)c(C2CC(=O)N3CN(c4ccccc4)CSC3=C2C#N)cc1OC (stereo not given),-5.6%,-10.7%,6.2%,-5.3%,u,-1.0%
COCCOC(=O)C1=C(C)Nc2nc(C)nn2C1c1ccc(F)cc1 (stereo not given),-1.1%,4.6%,-3.9%,-1.8%,12.6%,-7.3%
Cn1nc(-c2ccc(N3CCOCC3)c(NC(=O)COc3ccccc3)c2)c2ccccc2c1=O,0.4%,9.8%,10µM*,0.6%,-0.9%,-19.4%
CCN(Cc1ccccc1)C(=O)CCCOc1ccccc1,-1.0%,u,u,-2.7%,3.98µM*,u
O=C(/C=C(\O)c1ccccc1)c1ccccc1O,-3.4%,x,x,-0.7%,-1.5%,-23.7%
O=C(O)[C@@H]1[C@@H](C(=O)NCc2ccncc2)[C@@H]2C=C[C@@H]1O2,-2.9%[11.5 µM],-2.0%[11.4 µM],2.4%[11.4 µM],-2.5%[11.5 µM],-0.2%[11.4 µM],-5.7%[11.5 µM]
COc1cc(N[C@@H](C)CCCN)c2ncccc2c1,-22.3%[25.7 µM],-5.1%[25.6 µM],-19.6%[25.6 µM],2.51µM*,4.2%[25.6 µM],15.6%[25.7 µM]
Cc1noc(C)c1-c1ccc2ncnc(NCc3cccs3)c2c1,u,u,u,-1.0%,8.2%,8.2%
COc1c(N2C[C@@H]3CCCN[C@H]3C2)c(F)cc2c(=O)c(C(=O)O)cn(C3CC3)c12,-29.6%,x,x,-15.5%,3.9%,27.3%
O=C(C1CC1)N1CCN=C1SCc1cccc(F)c1,2.6%,14.3%,4.8%,-1.8%,0.5%,31.4%
O=C(COc1ccccc1)Nc1cccc(-c2nnc(-c3ccccc3)o2)c1,-0.8%,25.1µM*,u,-1.4%,-3.0%,-3.1%
O=C(c1cccc(F)c1)N1CCN(C(=O)c2cc(-c3ccc(Cl)cc3Cl)on2)CC1,-7.6%,27.9%,x,-0.6%,15.8µM*,u
COc1ccc(-n2c(Cc3cccn3C)nnc2SCC(=O)N2CCCC2)cc1,-0.8%,-11.6%,-3.1%,0.3%,-25.4%,-27.4%
Nc1ncnc2c1nc(Br)n2[C@@H]1O[C@H]2COP(=O)(O)O[C@@H]2[C@H]1O,-0.1%,u,u,2.2%,7.1%,5.6%
NCCOB(c1ccccc1)c1ccccc1,-1.3%,-34.0%,u,2.0%,0.631µM*,u
O=C(NC1CCCCC1)C(c1ccco1)N(Cc1cccnc1)C(=O)C1COc2ccccc2O1 (stereo not given),0.3%,15.8µM*,u,-4.0%,-2.3%,-14.7%
COc1cccc(-c2cncnc2NCc2ccc(OC)cc2OC)c1,-0.6%,15.8µM*,u,-2.8%,4.8%,6.2%
Cc1cccc(NC(=O)c2cc(NC(=O)c3ccco3)ccc2Cl)n1,-0.3%,u,u,0.8%,-5.3%,-23.0%
O=C(/C=C/c1ccc(O)cc1)c1ccccc1O,-6.0%,x,x,-2.2%,10µM*,3.98µM*
O=C(Cc1ccccc1)N1CCC(c2nc3ccccc3[nH]2)CC1,-0.5%,3.3%,3.0%[11.4 µM],0.8%,2.4%,9.1%
N[C@H](Cc1cccc(-c2ccccc2CP(=O)(O)O)c1)C(=O)O,-0.5%,13.6%,6.1%,2.8%,18.2%,u

# From PubChem BioAssay
